70 compounds from PubChem BioAssay AID1259349 (Broad Institute, 2017) can be followed below.

Several values for one entry are separate records, joined by “and”; a condition that tells them apart may be missing. Equal entries are not always repeated. The campaign covered roughly 17,000 compounds. About 1,100 (6.5%) were called active. This is one part of a sample in which actives are shown more often than they occur.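 How the source made its calls: active means z-score of -3 or lower, meaning strong loss of probe binding signal; inactive means the rest.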 Some structures have more than one record in an assay (separate samples or runs), and their calls can disagree.

The target in the experiment is Insulin-degrading enzyme (Homo sapiens) (UniProt P14735). Nature of the experiment: displacers of FL-6b probe from IDE – biochemical, fluorescence anisotropy, probe displacement, primary screen (AID 1259349).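 Further: His-tagged human IDE residues 42-1019 made in E. coli with 30 nM FL-6b probe.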 The settings on record: purified IDE, FL-6b probe fluorescence polarization; at 20 µM; stronger effect = lower value. A general note: Fluorescence polarisation rises when a labelled molecule tumbles more slowly, as on binding a larger partner.
Sequence of Insulin-degrading enzyme (Homo sapiens) (P14735 42-1019 limits assumed): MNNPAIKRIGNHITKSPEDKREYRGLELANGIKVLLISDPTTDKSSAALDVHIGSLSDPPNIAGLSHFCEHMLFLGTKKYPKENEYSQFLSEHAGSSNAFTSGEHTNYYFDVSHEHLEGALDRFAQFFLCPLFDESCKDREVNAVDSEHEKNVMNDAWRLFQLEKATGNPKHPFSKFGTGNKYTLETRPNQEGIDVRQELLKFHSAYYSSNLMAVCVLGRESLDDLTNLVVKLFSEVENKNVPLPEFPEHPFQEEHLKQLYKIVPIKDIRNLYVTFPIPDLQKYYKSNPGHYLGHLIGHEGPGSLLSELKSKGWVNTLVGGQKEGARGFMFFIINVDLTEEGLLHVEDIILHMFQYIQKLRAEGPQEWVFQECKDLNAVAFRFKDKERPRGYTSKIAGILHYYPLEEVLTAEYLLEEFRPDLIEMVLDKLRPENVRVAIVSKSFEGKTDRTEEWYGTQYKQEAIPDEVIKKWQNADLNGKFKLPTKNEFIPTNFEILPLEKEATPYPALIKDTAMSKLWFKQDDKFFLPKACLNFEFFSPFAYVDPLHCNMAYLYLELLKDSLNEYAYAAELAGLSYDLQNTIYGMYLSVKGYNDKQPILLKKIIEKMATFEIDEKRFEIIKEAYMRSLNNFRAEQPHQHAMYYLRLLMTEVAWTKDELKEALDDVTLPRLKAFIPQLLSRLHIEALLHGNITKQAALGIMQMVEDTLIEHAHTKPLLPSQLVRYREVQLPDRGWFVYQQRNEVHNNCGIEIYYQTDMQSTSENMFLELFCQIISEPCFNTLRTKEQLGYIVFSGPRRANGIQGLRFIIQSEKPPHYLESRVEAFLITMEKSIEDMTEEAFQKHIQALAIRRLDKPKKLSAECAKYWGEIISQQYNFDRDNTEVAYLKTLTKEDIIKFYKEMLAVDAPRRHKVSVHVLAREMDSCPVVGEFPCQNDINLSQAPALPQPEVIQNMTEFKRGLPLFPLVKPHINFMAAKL
Regarding `CCS(=O)(=O)N1[C@H](C#N)[C@H](c2ccc(-c3cccc(F)c3)cc2)[C@@H]1CO`, the z-score was 0.519 (inactive). Consider `CO[C@H]1CN(C)C(=O)c2cc(NC(=O)NC(C)C)ccc2OC[C@H](C)N(C(=O)CN(C)C)C[C@H]1C`, for which the z-score was -0.369 (inactive). The figure for `O=C(c1cnccn1)N1CC(=O)N2[C@H](C1)[C@@H](c1ccc(C#CC3CCCCC3)cc1)[C@@H]2CO` is 4.43 (inactive). The result for `CC(=O)NC[C@H]1[C@@H](c2ccc(C#CC(C)C)cc2)[C@@H](CO)N1Cc1ccccn1` reads -1.78 (inactive); that for `COc1ccc(-c2ccc3c(c2)[C@@H]2[C@@H](CCN2C(=O)c2cccc(F)c2)[C@H](CO)N3)cc1`, 1.25 (inactive). Take `Cc1cccc(-c2ccccc2[C@@H]2[C@H](C#N)N(c3ncc(-c4ccccc4)s3)[C@H]2CO)c1`: the z-score is 4.05 (inactive). The figure for `CN(C)C(=O)c1ccc(-c2ccc([C@@H]3[C@H](C#N)N(C(=O)C4CC4)[C@H]3CO)cc2)cc1` is -0.273 (inactive).

As to `N#C[C@@H]1N[C@H](CO)[C@@H]1c1ccc(/C=C/c2ccccc2)cc1`, the z-score was 0.0442 (inactive). Take `C[C@@H]1CN([C@@H](C)CO)C(=O)c2cc(-c3ccc(C#N)cc3)cnc2O[C@@H]1CN(C)Cc1cccnc1`: the z-score was 0.499 (inactive). Consider `O=C(C1CCOCC1)N1CC(=O)N2[C@H](CO)[C@H](c3ccc(C#Cc4cccc(F)c4)cc3)[C@H]2C1`, for which the z-score is -19.3 (active).

On to `CN(C)CC(=O)N1CC2(C1)[C@H](c1ccccc1)[C@H](CO)N2C(=O)C1CC1`, for which the z-score is -1.06 (inactive).

With `COc1ccc(C#Cc2ccc([C@@H]3[C@@H](CO)N4C(=O)CN(C(=O)c5ccc(F)cc5)C[C@@H]34)cc2)cc1`, the z-score was 0.452 (inactive). On to `O=C(C1CCC1)N1CC(=O)N2[C@H](C1)[C@@H](c1ccc(-c3ccccc3F)cc1)[C@@H]2CO`, for which the z-score is -10.1 (active). With `CCCNC(=O)N1[C@H](C#N)[C@@H](c2ccccc2)[C@H]1CO`, the z-score is 3.95 (inactive). As for `O=C(c1cccc(F)c1)N1CC(=O)N2[C@H](C1)[C@@H](c1ccc(C#Cc3ccc(F)cc3)cc1)[C@@H]2CO`, the z-score was 2.4 (inactive).

Take `Cn1cnc(S(=O)(=O)N2C[C@@H]3N[C@H](C2)C3c2ccc(/C=C/c3ccccc3)cc2)c1` (stereo not given in full): the z-score is -1.85 (inactive) and -5.13 (active). The result for `COc1cccc(-c2ccc(C3[C@H]4CNC[C@@H]3N4C(=O)Nc3ccc(F)cc3)cc2)c1` (stereo not given in full) reads -0.759 (inactive) and -1.81 (inactive); that for `O=C1CNC[C@H]2[C@@H](c3ccc(C4=CCCC4)cc3)[C@@H](CO)N12`, 1.84 (inactive).

In the case of `CCCNC(=O)N1CC(=O)N2[C@H](CO)[C@@H](c3ccc(-c4ccc(F)cc4)cc3)[C@H]2C1`, the z-score is -0.254 (inactive).

With `CC(C)(O)C#Cc1ccc([C@H]2[C@H]3CN(C(=O)c4ccncc4)CCCCN3[C@H]2CO)cc1`, the z-score is 0.748 (inactive).

Turning to `OC[C@@H]1[C@@H](c2ccc(-c3ccccc3F)cc2)[C@@H]2CN(Cc3cncnc3)CCCCN12`, the z-score is -0.419 (inactive). Consider `CC(C)C#Cc1ccc([C@H]2[C@H](CO)N3CCCCN(C(=O)c4ccc(F)cc4)C[C@@H]23)cc1`, for which the z-score is 1.11 (inactive). The figure for `COc1cccc(-c2ccc([C@@H]3[C@@H](C#N)N(C(=O)c4ccccn4)[C@H]3CO)cc2)c1` is -4.27 (active); for `CCCC#Cc1ccc([C@H]2[C@@H](CO)N3C(=O)CN(C(=O)c4ccncc4)C[C@@H]23)cc1` it is 3.16 (inactive); for `O=C(c1ccc(F)cc1)N1CC(=O)N2[C@H](CO)[C@H](c3ccc(-c4ccccc4F)cc3)[C@@H]2C1` it is 0.797 (inactive). The figure for `COc1ccccc1NC(=O)N1[C@@H]2CNC[C@H]1C2c1ccc(-c2ccccc2C)cc1` (stereo not given in full) is -4.4 (active). The result for `CC(C)C#Cc1ccc([C@H]2[C@H](CO)N3CCCCN(C(=O)NC(C)C)C[C@@H]23)cc1` reads 0.103 (inactive).

Take `COc1ccc(-c2ccc([C@H]3[C@H]4CN(C(=O)c5ccc6c(c5)OCO6)CCCCN4[C@H]3CO)cc2)cc1`: the z-score was 0.126 (inactive). With `CC(=O)N1CCCCN2[C@H](C1)[C@@H](c1ccc(-c3ccc(F)cc3)cc1)[C@@H]2CO`, the z-score was 0.352 (inactive).

Take `COc1ccccc1C#Cc1ccc([C@@H]2[C@@H](CO)N(C(=O)C3CC3)[C@H]2C#N)cc1`: the z-score was -8.33 (active). The figure for `O=C(C1CCCCC1)N1CC(=O)N2[C@H](CO)[C@@H](c3ccc(C#Cc4cccc(F)c4)cc3)[C@@H]2C1` is 1.96 (inactive); for `CCC(=O)N1[C@@H](CO)[C@@H]2c3ccccc3N(C(=O)c3cnccn3)C[C@@H]21` it is 1.18 (inactive). For the compound `O=C(c1cccc(F)c1)N1CCCCN2[C@H](CO)[C@H](c3ccc(-c4ccncc4)cc3)[C@H]2C1`, the z-score is 0.501 (inactive). The figure for `N#C[C@@H]1[C@@H](c2ccc(-c3ccccc3F)cc2)[C@@H](CO)N1C(=O)c1ccccn1` is -6.83 (active); for `COCC(=O)N1CC(=O)N2[C@H](CO)[C@@H](c3ccc(-c4ccccc4F)cc3)[C@H]2C1` it is -0.201 (inactive); for `N#C[C@H]1[C@H](c2ccccc2)[C@@H](CO)N1C(=O)c1cccnc1` it is 1.75 (inactive).

As for `O=C(Cc1ccccn1)N[C@H]1CC[C@H](CCNS(=O)(=O)c2cccc(F)c2)O[C@@H]1CO`, the z-score was 0.0602 (inactive). Take `CCCC#Cc1ccc([C@H]2[C@H](CO)N3CCCCN(S(=O)(=O)CC)C[C@@H]23)cc1`: the z-score was 3.45 (inactive).

As to `C[C@@H](O)C#Cc1ccc([C@H]2[C@H](CO)N3CCCCN(C(=O)c4ccc5c(c4)OCO5)C[C@@H]23)cc1`, the z-score was -0.442 (inactive). The figure for `CN(C)C(=O)c1cccc(-c2ccc([C@H]3[C@H]4CN(C(=O)Cc5ccccc5)CC(=O)N4[C@H]3CO)cc2)c1` is 1.91 (inactive); for `N#C[C@@H]1[C@@H](c2ccccc2)[C@@H](CO)N1C(=O)Cc1ccccc1` it is 0.975 (inactive); for `N#C[C@H]1N[C@H](CO)[C@@H]1c1ccc(C#Cc2ccccc2F)cc1` it is 0.0442 (inactive). The figure for `O=C1C[C@@H](c2ccccc2)C(=O)N[C@H](c2ccc(F)cc2)C/C=C\CCN1` is 1 (inactive). On to `CCS(=O)(=O)NCC[C@H]1CC[C@@H](NC(=O)Nc2cc(Cl)cc(Cl)c2)[C@@H](CO)O1`, for which the z-score is 2.83 (inactive). As for `COc1cccc(S(=O)(=O)N2[C@@H]3CNC[C@H]2C3c2ccc(-c3ccccc3OC)cc2)c1` (stereo not given in full), the z-score is -0.496 (inactive) and -4.13 (active). The figure for `CO[C@@H]1CC[C@@H]2CCOc3ccc(C#N)cc3C(=O)N(C)[C@H](C)C(=O)N(C)C[C@@H]1O2` is 2.26 (inactive). As to `COCC#Cc1ccc([C@@H]2[C@H]3CN(C(=O)C4CCOCC4)CC(=O)N3[C@H]2CO)cc1`, the z-score is 2.55 (inactive).

Turning to `Cc1cccc(-c2ccc([C@@H]3[C@H](CO)N4CCCCN(Cc5ccncc5)C[C@@H]34)cc2)c1`, the z-score is -5.19 (active). Consider `Cc1cccc(-c2ccc([C@H]3[C@H](CO)N4CCCCN(S(=O)(=O)c5cn(C)cn5)C[C@@H]34)cc2)c1`, for which the z-score was -4.09 (active). For the compound `N#Cc1cccc(-c2ccc3c(c2)[C@H]2[C@H](CCN2Cc2ccc4c(c2)OCO4)[C@@H](CO)N3)c1`, the z-score is 1.22 (inactive). The result for `CCc1sc(N2[C@@H](C#N)[C@@H](c3ccccc3-c3ccccc3)[C@@H]2CO)nc1C` reads 1.04 (inactive). The result for `COCC(=O)N1[C@H](CO)[C@@H](c2ccc(C#Cc3ccccc3F)cc2)[C@@H]1C#N` reads -3.16 (active); that for `CCCNC(=O)N1[C@@H]2Cn3c(ccc(-c4ccc(OC)cc4)c3=O)[C@H]1[C@@H](C(=O)NC1CCC1)[C@@H]2CO`, -0.305 (inactive); that for `Cc1ccc(-c2ccc([C@H]3[C@H](CO)N4CCCCN(Cc5cncnc5)C[C@@H]34)cc2)cc1`, 3.25 (inactive). The figure for `CCS(=O)(=O)N1CCCCN2[C@@H](CO)[C@@H](c3ccc(-c4ccccc4)cc3)[C@@H]2C1` is -3.06 (active); for `COc1ccc(-c2ccccc2[C@H]2[C@@H](CO)N(C(=O)c3cccnc3)[C@H]2C#N)cc1` it is 0.00658 (inactive); for `Cc1ccccc1-c1ccc([C@H]2[C@H](CO)N3C(=O)CN(C(=O)c4cccnc4)C[C@@H]23)cc1` it is -12.4 (active).

With `CS(=O)(=O)N1CCCCN2[C@@H](CO)[C@@H](c3ccc(Br)cc3)[C@@H]2C1`, the z-score was -1.86 (inactive).

Consider `CO[C@@H]1CN(C)C(=O)c2cc(NS(=O)(=O)c3cccc(Cl)c3)ccc2OC[C@@H](C)NC[C@@H]1C`, for which the z-score is -0.0121 (inactive).

Consider `O=C(c1ccccc1)N1CC(=O)N2[C@@H](CO)[C@H](c3ccc(C#CCC4CCCC4)cc3)[C@@H]2C1`, for which the z-score was 0.717 (inactive). With `O=C(c1ccncc1)N1CC(=O)N2[C@H](CO)[C@@H](c3ccc(-c4cccnc4)cc3)[C@H]2C1`, the z-score is 2.02 (inactive). Take `CN(C)C(=O)c1cccc(-c2ccc([C@H]3[C@@H](CO)N4C(=O)CN(C(=O)C5CC5)C[C@@H]34)cc2)c1`: the z-score is 3.52 (inactive). As to `C[C@@H]1CC(=O)N[C@H](c2ccccc2)C/C=C\C[C@H](c2ccccc2)NC1=O`, the z-score is 1.16 (inactive). As to `CCCNC(=O)N1CC2(CN(C(=O)c3cnccn3)C2)c2c([nH]c3cc(OC)ccc23)[C@@H]1CO`, the z-score is -1.28 (inactive).

`COCC(=O)N1[C@H](CO)[C@H](c2ccccc2-c2ccc(C)cc2)[C@@H]1C#N`: the z-score is 0.234 (inactive). As to `CN(C)C(=O)c1cccc(-c2ccc([C@H]3[C@H](CO)N4C(=O)CN(C(=O)C5CCCCC5)C[C@@H]34)cc2)c1`, the z-score is 1.54 (inactive). In the case of `CCN(C[C@H]1[C@H](c2ccc(-c3ccccc3)cc2)[C@H](CO)N1CC1CC1)C(C)=O`, the z-score is 2.55 (inactive). For the compound `CC(C)NC(=O)N1CCCCN2[C@@H](CO)[C@@H](c3ccc(C#Cc4ccccc4)cc3)[C@@H]2C1`, the z-score was -8.05 (active). For `CC(=O)N(C)C[C@@H]1[C@@H](c2ccc(-c3ccccc3F)cc2)[C@@H](CO)N1C(C)=O`, the z-score is 2.54 (inactive). On to `O=C(C1CCC1)N1CC(=O)N2[C@@H](CO)[C@@H](c3ccc(C#Cc4cccc(F)c4)cc3)[C@@H]2C1`, for which the z-score is -4.35 (active).
